The record followed here is PubChem BioAssay.

“And” between values parts separate entries of the source, which are not always exact repeats. Equal values may be shown once. For part of these data: Entries with a potency or affinity are not part of this list. The source made the active and inactive calls. Unless noted, no stated cut-off is given here; in the data, active means parasite load remaining mostly below about 12% (no sharp cut-off); inactive means mostly above about 10%. Bridge positions count the residues as written; N and C are the ends. Square brackets hold non-standard residues; d marks the D form. Peptide text beside a SMILES is read from it. * marks the point of attachment. Octanoyl(6-Me) = CCC(C)CCCCC(=O)*; Dab = NCC[CH](N)C(=O)O

Assay [1] can be described thus: polyglutamine-triggered caspase-3 activation inhibitors, cell-based (AID 1583). The following applies: polyglutamine-induced caspase-3 activation, cell assay; stronger effect = higher value;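 tested at 10 µM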.
Assay [2] is described as follows: suppressors of polyQ aggregation in yeast, 75Q-TubU reporter (AID 1593). The conditions noted are these: Yeast 75Q polyglutamine aggregation reporter.
A short description of assay [3]: rescue of polyQ-huntingtin neuronal dysfunction in worms, whole organism, C. elegans mechanosensory neurons, N-terminal huntingtin (AID 1599). The conditions noted are these: touch response, stronger effect = higher value.
A short description of assay [4]: inhibitors of mitochondrial cytochrome c release, biochemical, purified mitochondria (AID 1603).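 Further: mouse liver mitochondria challenged with calcium chloride; signal normalized to the plate average as 100%.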 The following applies: stronger effect = lower value.
A short description of assay [5]: inhibitors of polyQ protein aggregation (AID 1604). The following applies: polyglutamine-induced protein aggregation inhibition assay; stronger effect = higher value; tested at 2.5 µM.
The nature of assay [6]: enhancers of glutamate uptake in motor neurons, MN-1 cell line (AID 1612).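 Further: tested at 1 µM final; 0% = mean of DMSO vehicle wells on each plate; positive means more glutamate uptake than control and negative means less.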 The following applies: MN-1 motor neuron cells, stronger effect = higher value.
Assay [7] can be described thus: reducers of polyQ inclusions in PC12 cells, cell-based, NGF-treated PC12, GFPQ80 (AID 1614).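 Further: lower means fewer inclusions and 0 means no inclusions at all.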 The following applies: PC12 NGF-treated GFP-polyQ80 inclusion reduction.
Assay [8] is described as follows: suppressors of polyglutamine aggregation in yeast, 75Q-TubH (AID 1616). The conditions noted are these: S. cerevisiae 75Q-TubH polyglutamine aggregation suppression; stronger effect = higher value.
Assay [9] is described as follows: liver-stage malaria parasite growth inhibition, primary screen, cell-based, HepG2, luciferase luminescence, HepG2 viability (AID 624349).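 Further: 100% = mean of DMSO negative control wells on the same plate.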 The conditions noted are these: P. berghei liver stage in HepG2, luciferase luminescence, concentration not given here; parasite load remaining: stronger effect = lower value; viability: measured here: HepG2 viability without parasites.
Assay [10] has as its target 6-phosphogluconate dehydrogenase, decarboxylating (Homo sapiens) (UniProt P52209). As to the kind of experiment: 6PGD enzyme inhibitors, primary screen, biochemical, human, recombinant enzyme, NADPH absorbance (AID 1159550;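 active means at least 20% inhibition of 6-phosphogluconate dehydrogenase activity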). The following applies: recombinant 6PGD, NADPH absorbance 341 nm; at 10 µM; stronger effect = higher value.
Assay [11] is described as follows: differential killing of epithelial or mesenchymal cells, primary screen, imaging, PC-3E GFP, TEM4-18 mCherry, co-culture (AID 1345086;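 active means compounds killing one labelled cell type while sparing the other, by normalised counts and ratio limits, not self-fluorescent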;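 on all read-outs here: cells exposed to compound for 72 h before imaging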;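 on red/green cell ratio (normalised): normalised mesenchymal count divided by normalised epithelial count so high means epithelial killing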). The conditions noted are these: imaging cell counts, at 1 µM; for red/green cell ratio (normalised): actives lie on both sides, counts scaled to control wells, 1 = unselective.
Assay [12] in a line: sensitizers of A549 cells to miR-34 induction, primary screen, imaging, A549 dox-inducible miR-34, nuclei and caspase counts (AID 1347080;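 active means compounds whose cell count with miR-34 switched on is under 0.7 times the count with it off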). The conditions noted are these: A549 miR-34 inducible, Hoechst nuclei count, 48 h.
Assay [13] concerns the target NAD(+) hydrolase SARM1 (Homo sapiens) (UniProt Q6SZW1). As to the kind of experiment: SARM1 TIR NADase inhibitors, cell lysate, NAD-Glo luminescence (AID 1508614;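 active means compound whose remaining NAD level is above about 45 nM, limit read from the data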). The following applies: SAM-TIR HEK293T lysate NADase, at 1 µM, stronger effect = higher value.
The target in assay [14] is Mitogen-activated protein kinase 7 (Homo sapiens) (UniProt Q13164). Description: ERK5 transactivation activators in reporter cells, primary screen, cell-based, HTS (AID 1508626;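 active means luciferase signal above three times the same-plate solvent-only control wells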;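 further: luciferase driven by Gal4-ERK5 fusion binding five Gal4 sites before minimal TATA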). The following applies: HeLa Gal4-ERK5 transactivation, 18 h, at 5 µM, stronger effect = higher value.
Assay [15] is described as follows: circadian clock period modulators, cell-based, LOPAC library, luminescence reporter (AID 2774; call rule not given here;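 further: values are relative to mean of DMSO wells on each plate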). The conditions noted are these: circadian reporter cells, at 7 µM, actives lie on both sides.
Assay [16] can be described thus: hESC survival regulators, cell-based (AID 493140; call rule not given here;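 further: cells exposed to compounds for four days before counting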). The conditions noted are these: human embryonic stem cell survival screen; stronger effect = higher value.
Assay [17] deals with Hepatitis C virus NS3 helicase. As to the kind of experiment: HCV NS3 helicase inhibitors, primary screen, biochemical, fluorescence polarization, LOPAC1280 library (AID 687035; in the data active means inhibition above about 37%). The conditions noted are these: Purified HCV NS3 helicase, Cy5-dT15 ssDNA binding fluorescence polarization; stronger effect = higher value; concentration not given here.
A short description of assay [18]: phospholipid biosynthesis inhibitors in animal cells, primary screen, cell-based, LOPAC library, screen 4 (AID 1347384; call rule not given here). The following applies: phospholipid biosynthesis inhibition screen, at 10 µM.
Assay [19] is described as follows: survival rescue of mitochondrial mutant cells in low glucose, primary screen, MELAS cybrids, Rieske KO mouse fibroblasts, CellTiter-Glo (AID 1508586;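 active means mean z-score across replicates of 1.96 or higher in either the MELAS or the Rieske mutant cell line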;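 further: z relative to plate mean and SD of compound and empty wells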). (Cellular ATP, detected with luciferase, serves as a proxy for viable cell number.)
Assay [20] is described as follows: viability rescue of complex I mutant cybrids, primary screen, cell-based, galactose medium, ATP luminescence (AID 1645843;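 active means z-score of at least 1.8 in each of two replicates, scored against plate mean and spread of sample wells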;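 further: positive z means more ATP and so rescue of galactose-driven cybrid death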). The conditions noted are these: complex I mutant cybrid cells, 72 h, stronger effect = higher value.
[21] abbreviates: measured here: epithelial PC-3E GFP cell survival.
The mark [22] stands for this setting: measured here: mesenchymal TEM4-18 mCherry cell survival.
Setting [23] is: stronger effect = lower value, cell number ratio, induced over uninduced.
[24] abbreviates: measured here: relative caspase fold change +Dox/-Dox.
[25] abbreviates: measured here: total cells with miR-34 induction, stronger effect = lower value.
The mark [26] stands for this setting: measured here: total cells without miR-34 induction.

Sequence of NAD(+) hydrolase SARM1 (Homo sapiens) (Q6SZW1 whole entry, looked up, the tested form may be a part): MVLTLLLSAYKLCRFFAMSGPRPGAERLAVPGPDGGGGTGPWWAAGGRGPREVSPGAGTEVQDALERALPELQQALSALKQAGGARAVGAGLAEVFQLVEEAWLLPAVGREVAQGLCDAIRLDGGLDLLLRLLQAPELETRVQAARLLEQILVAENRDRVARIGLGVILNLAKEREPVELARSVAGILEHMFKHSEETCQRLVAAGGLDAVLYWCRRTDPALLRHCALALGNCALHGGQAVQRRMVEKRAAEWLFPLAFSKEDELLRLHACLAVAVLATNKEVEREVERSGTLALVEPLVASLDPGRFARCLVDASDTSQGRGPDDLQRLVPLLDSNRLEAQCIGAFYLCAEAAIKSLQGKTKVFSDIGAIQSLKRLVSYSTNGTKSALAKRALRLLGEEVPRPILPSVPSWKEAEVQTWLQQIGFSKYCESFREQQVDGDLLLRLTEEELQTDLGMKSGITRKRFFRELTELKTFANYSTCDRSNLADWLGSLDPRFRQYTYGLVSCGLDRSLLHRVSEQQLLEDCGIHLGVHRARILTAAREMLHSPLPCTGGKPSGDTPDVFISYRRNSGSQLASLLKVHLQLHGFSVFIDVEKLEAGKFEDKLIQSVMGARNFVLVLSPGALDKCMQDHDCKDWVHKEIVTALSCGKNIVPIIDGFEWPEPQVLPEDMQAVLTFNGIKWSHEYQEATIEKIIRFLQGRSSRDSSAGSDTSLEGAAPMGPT
Sequence of 6-phosphogluconate dehydrogenase, decarboxylating (Homo sapiens) (P52209 whole entry, looked up): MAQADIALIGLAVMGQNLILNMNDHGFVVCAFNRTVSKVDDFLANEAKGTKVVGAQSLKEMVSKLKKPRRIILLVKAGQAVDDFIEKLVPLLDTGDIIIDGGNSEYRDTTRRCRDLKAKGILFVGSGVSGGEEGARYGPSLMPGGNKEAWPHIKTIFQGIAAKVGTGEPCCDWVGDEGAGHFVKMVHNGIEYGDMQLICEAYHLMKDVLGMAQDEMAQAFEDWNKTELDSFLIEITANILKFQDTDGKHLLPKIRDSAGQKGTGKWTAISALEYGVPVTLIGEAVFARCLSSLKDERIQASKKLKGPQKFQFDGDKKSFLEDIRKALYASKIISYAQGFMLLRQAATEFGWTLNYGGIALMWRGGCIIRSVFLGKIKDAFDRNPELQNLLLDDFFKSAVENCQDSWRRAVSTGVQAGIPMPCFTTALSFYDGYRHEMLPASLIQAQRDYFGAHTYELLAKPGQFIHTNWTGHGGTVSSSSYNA
Sequence of Mitogen-activated protein kinase 7 (Homo sapiens) (Q13164 whole entry, looked up, the tested form may be a part): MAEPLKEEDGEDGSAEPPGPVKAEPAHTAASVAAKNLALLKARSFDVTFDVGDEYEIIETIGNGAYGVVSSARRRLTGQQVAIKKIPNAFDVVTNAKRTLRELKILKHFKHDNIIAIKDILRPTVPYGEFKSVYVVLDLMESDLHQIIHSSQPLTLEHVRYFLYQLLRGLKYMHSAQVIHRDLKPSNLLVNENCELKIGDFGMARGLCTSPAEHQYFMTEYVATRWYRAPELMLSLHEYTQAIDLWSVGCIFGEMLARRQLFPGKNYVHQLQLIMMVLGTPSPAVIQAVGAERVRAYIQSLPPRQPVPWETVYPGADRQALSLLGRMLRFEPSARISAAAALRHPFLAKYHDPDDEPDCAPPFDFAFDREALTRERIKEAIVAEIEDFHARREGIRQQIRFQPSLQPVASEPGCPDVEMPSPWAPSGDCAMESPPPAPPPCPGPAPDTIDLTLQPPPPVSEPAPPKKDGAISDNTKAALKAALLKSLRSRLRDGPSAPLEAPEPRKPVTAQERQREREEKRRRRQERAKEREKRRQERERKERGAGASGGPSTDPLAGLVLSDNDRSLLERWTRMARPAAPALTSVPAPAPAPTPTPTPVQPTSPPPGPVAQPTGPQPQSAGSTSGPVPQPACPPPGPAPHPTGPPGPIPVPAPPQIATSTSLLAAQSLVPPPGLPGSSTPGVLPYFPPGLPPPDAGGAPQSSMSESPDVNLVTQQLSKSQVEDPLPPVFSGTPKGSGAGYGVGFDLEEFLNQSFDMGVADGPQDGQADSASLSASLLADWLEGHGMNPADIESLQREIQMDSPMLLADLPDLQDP

On to `CCC(C)CCCCC(=O)NC(CCN)C(=O)NC(C(=O)NC(CCN)C(=O)NC1CCNC(=O)C(C(C)O)NC(=O)C(CCN)NC(=O)C(CCN)NC(=O)C(CC(C)C)NC(=O)C(Cc2ccccc2)NC(=O)C(CCN)NC1=O)C(C)O` (stereo not drawn) ({Octanoyl(6-Me)}-[Dab]T[Dab][Dab][Dab]FL[Dab][Dab]T; lactam 4-C; configuration not given here), for which the inhibition (in general, the drop in the measured response relative to a control, in per cent) is 15% in assay [1] and 11% (inactive) in assay [10]. In assay [2], this compound had a score of 0.73. In assay [3], the rescue above control amounted to 0. For the same compound, in [4], the cytochrome c release ratio was found to be 7.61. The inhibition of aggregation in assay [5] came to 70.5%. The glutamate uptake change in assay [6] is -11.7%. The same compound displayed an inclusion score in [7] of 2. Further, in assay [8], the aggregation suppression score worked out at 0.739. The parasite load remaining in assay [9] was 82.5% (inactive) and 41.4% (inactive). Also, the viability (usually a per cent measure of how many cells are alive, often set against a control) in [9] is 77.7% and 91.4%. Moreover, in assay [11], the red/green cell ratio (normalised) is 1.23 (inactive). The normalised cell number in assay [11] (setting [21]) was 0.93; in assay [11] (setting [22]), 1.14. Further, the results for the fold change in assay [12] (setting [23]) and in assay [12] (setting [24]) were 0.886 (inactive) and 2.98, respectively. In addition, the cell count in [12] (setting [25]) turned out to be 11700; in assay [12] (setting [26]), 13200. The remaining NAD in assay [13] is 10 nM (inactive).
`C[n+]1c2cc(N)ccc2cc2ccc(N)cc21`: in assay [2], the score was found to be 0.44. The rescue above control in [3] turned out to be 0. Moreover, the cytochrome c release ratio in assay [4] came to 0.97. This compound displayed an inhibition of aggregation in assay [5] of 91.3%. In assay [6], the glutamate uptake change is 14.1%. In addition, the aggregation suppression score in assay [8] turned out to be 0.101. The parasite load remaining in [9] is 25.5% (inactive) and -0.145% (inactive). Further, the viability in [9] was 41.9% and 34.3%. Also, the inhibition in assay [10] is -0.987% (inactive). Also, in [11], the red/green cell ratio (normalised) is 0.5 (active). In addition, the normalised cell number in [11] (setting [21]) amounted to 0.8; in [11] (setting [22]) it was 0.4. The fold change in assay [12] (setting [23]) is 1.05 (inactive); in assay [12] (setting [24]), 0.642. Besides, the cell count in [12] (setting [25]) was found to be 1590; in assay [12] (setting [26]) it was 1510. The remaining NAD in assay [13] was 10 nM (inactive). The luciferase signal in [14] was 24 AU (inactive).
As for `CN(C)CCC(c1ccc(Br)cc1)c1ccccn1` (stereo not drawn), the period change in assay [15] is 0.005 h (inactive). In addition, the survival in [16] was 1.08 (inactive). The inhibition is 0% (inactive) in assay [17] and 5% (inactive) in [10]. Also, the red/green cell ratio (normalised) in [11] was 1.05 (inactive). In addition, the normalised cell number in [11] (setting [21]) stood at 1.13; in assay [11] (setting [22]), 1.19. In addition, in assay [18], the compound was called inactive. Moreover, the z-score in assay [19] (MELAS cybrid survival, CellTiter-Glo 48 h, stronger effect = higher value) was -0.114 (inactive) and -0.273 (inactive) and -0.659 (inactive); in [19] (Rieske KO mouse fibroblast survival, CellTiter-Glo 72 h), -0.476 and -0.248 and 0.132; in [20], -0.18 (inactive) and -0.16 (inactive) and 0.035 (inactive). For the same compound, in assay [13], the remaining NAD is 10 nM (inactive). In [14], the luciferase signal was 48 AU (inactive).
For `Cc1[nH]ccc2c1[nH]c1cc(=O)ccc12`, in [16], the survival is 3 (inactive). Moreover, in assay [9], the parasite load remaining is 74.5% (inactive) and 99.2% (inactive) and 81.5% (inactive). The viability in assay [9] was 88.4% and 65.9% and 69.9%. For the same compound, the inhibition in assay [10] was 8.86% (inactive). Further, the red/green cell ratio (normalised) in assay [11] was 0.84 (inactive). For the same compound, the normalised cell number was found to be 1 in assay [11] (setting [21]) and 0.83 in assay [11] (setting [22]). The fold change in assay [12] (setting [23]) was 0.837 (inactive); in assay [12] (setting [24]), 1.33. Besides, the cell count in assay [12] (setting [25]) was found to be 6490; in assay [12] (setting [26]), 7750. In addition, in assay [14], the luciferase signal was 76 AU (inactive).
Regarding `O=C1NS(=O)(=O)c2ccccc21`, the inhibition in assay [1] was 13.8%; in assay [10] it was 10.4% (inactive). The compound further came in with a score in assay [2] of 0.92. Moreover, the rescue above control in assay [3] is -8.57. Besides, the cytochrome c release ratio in assay [4] worked out at 0.95. Also, the inhibition of aggregation in assay [5] is 78.3%. Besides, the glutamate uptake change in [6] came to 6.02%. In [7], this compound showed an inclusion score of 2. Further, in assay [8], the aggregation suppression score came out at 1.22. The parasite load remaining in assay [9] was 95.1% (inactive) and 37.4% (inactive). Also, in assay [9], the viability was 71.8% and 92.3%. The red/green cell ratio (normalised) in assay [11] is 1.14 (inactive). For the same compound, the normalised cell number stood at 1.03 in assay [11] (setting [21]) and 1.17 in assay [11] (setting [22]). Further, the remaining NAD in [13] was 10 nM (inactive). For the same compound, the luciferase signal in assay [14] was 40 AU (inactive).
